Assay [1] has as its target PEG-3 (UniProt Q6IN02). The assay can be described thus: inhibition of PEG-3 promoter-driven reporter – cell-based, HeLa, luciferase, CREF/GAPDH counter-screen panel, dose response (AID 624167). Particulars: CREF/GAPDH counter-screens; HeLa PEG-Prom luciferase reporter, overnight, run 1, dose range 1, at 100 µM (top of the series) unless noted. (Counterscreens check selectivity or assay interference.)

Assay [2] addresses PEG-3 (UniProt Q6IN02). The description is as above. Particulars: CREF/GAPDH counter-screens; HeLa PEG-Prom luciferase reporter, overnight, run 2, dose range 1, at 100 µM (top of the series) unless noted.

PEG-3, sequence (Q6IN02 whole entry, looked up): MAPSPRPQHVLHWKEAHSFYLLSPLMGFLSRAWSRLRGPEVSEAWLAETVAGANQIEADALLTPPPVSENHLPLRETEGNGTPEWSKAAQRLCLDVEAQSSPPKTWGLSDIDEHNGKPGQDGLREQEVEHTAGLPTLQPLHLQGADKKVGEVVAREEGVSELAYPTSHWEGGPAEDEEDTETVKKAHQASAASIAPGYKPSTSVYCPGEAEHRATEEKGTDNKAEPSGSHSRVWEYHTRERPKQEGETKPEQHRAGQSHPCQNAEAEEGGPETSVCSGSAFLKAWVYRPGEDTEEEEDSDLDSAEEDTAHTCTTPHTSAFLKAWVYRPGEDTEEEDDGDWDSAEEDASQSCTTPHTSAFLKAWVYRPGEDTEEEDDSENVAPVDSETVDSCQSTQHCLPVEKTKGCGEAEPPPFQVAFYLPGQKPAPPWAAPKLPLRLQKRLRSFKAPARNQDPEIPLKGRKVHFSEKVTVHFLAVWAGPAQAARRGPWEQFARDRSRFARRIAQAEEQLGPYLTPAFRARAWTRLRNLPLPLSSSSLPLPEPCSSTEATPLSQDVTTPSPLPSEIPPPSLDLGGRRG

For `COc1ccc(-n2ncc3c(N(C)C4CCCCC4)ncnc32)cc1`, the inhibition (in general, the relative decrease from the control value, in per cent) came out at 96.6% with PEG-3 [1] and 89.4% with PEG-3 [2].

In the case of `CC(=O)c1ccc(Nc2nc(C(N)Cc3ccc(Cl)cc3)cs2)cc1` (configuration not stated), the results for the inhibition with PEG-3 [1] and with PEG-3 [2] were 99.5% and 98.2%, respectively.

Turning to `O=C(c1ccco1)N1CCN(c2ncnc3c2[nH]c2ccc(Br)cc23)CC1`, the inhibition is 99.5% with PEG-3 [1] and 98.2% with PEG-3 [2].

In the case of `COc1cc(NC(=O)c2cccc(C)c2)ccc1NC(=O)c1cc2ccccc2o1`, the inhibition is 76.6% [run 1, dose range 1, at 50 µM] with PEG-3 [1] and 94.6% [run 2, dose range 1, at 50 µM] with PEG-3 [2].

Turning to `O=C(Nc1ccc(CN2CCCCC2)cc1)Nc1ccc(Br)cc1Cl`, the inhibition came out at 99% in the assay with PEG-3 [1] and 101% in the assay with PEG-3 [2].

`CC1(C)C(=O)C=CC(=O)C(C)(C)C(=O)C=CC(=O)C(C)(C)C2=CC=C(O2)C(C)(C)C(=O)C=CC1=O`: the inhibition was 102% with PEG-3 [1] and 98.9% in the assay with PEG-3 [2].

For the molecule `Cc1cccc(CN2C(=O)/C(=C\c3ccc(C(=O)NCCN4CCOCC4)cc3)Sc3ccccc32)c1`, the inhibition is 102% with PEG-3 [1] and 99.5% with PEG-3 [2].

In the case of `COc1ccccc1C1c2ccc3ccccc3c2Oc2ncn(CCCO)c(=N)c21` (configuration not stated), the inhibition was found to be 102% with PEG-3 [1] and 98.3% with PEG-3 [2].

In the case of `COc1ccc(-c2cc(C(=O)N(C)Cc3cccc(OC)c3OC)c3ccccc3n2)cc1OC`, the inhibition with PEG-3 [1] was 72.4%; with PEG-3 [2] it was 74.7%.

Take `CCCCCCSc1cc(-c2nc3ccc(C)cn3c2NCCCC)ccc1OC`: the inhibition amounted to 98.7% in the assay with PEG-3 [1] and 101% in the assay with PEG-3 [2].

As to `CC1(C(=O)NCc2cccc3ccccc23)CCN1C(=O)Cc1ccc(-c2ccccc2)cc1` (configuration not stated), the inhibition stood at 52.6% in the assay with PEG-3 [1] and 43.6% in the assay with PEG-3 [2].

For `O=C(Nc1ccc2oc(-c3ccncc3)nc2c1)c1ccc([N+](=O)[O-])o1`, the inhibition with PEG-3 [1] was determined as 99%; with PEG-3 [2], 101%.

With `COc1ccc2sc(N(CCCN(C)C)C(=O)c3ccc(S(=O)(=O)N4CCCc5ccccc54)cc3)nc2c1`, the inhibition with PEG-3 [1] was determined as 98.4%; with PEG-3 [2], 102%.

As for `CCCCCCCCNCCS(=O)(=O)NCc1ccc(OC)cc1`, the inhibition turned out to be 98.9% with PEG-3 [1] and 95.7% with PEG-3 [2].

Turning to `Cc1ccc2nc(N(CCCN(C)C)C(=O)c3ccc4c(c3)CCCC4)sc2c1`, the figures for the inhibition in the assay with PEG-3 [1] and with PEG-3 [2] were 99.5% and 101%, respectively.

Consider `Cc1cc(C)cc(NC(=O)Cn2c(=O)oc3cc(S(=O)(=O)N4CCC(C)CC4)ccc32)c1`, for which the inhibition came out at 19.2% with PEG-3 [1] and 47.7% with PEG-3 [2].

For `CC(=O)Nc1ccc(S(=O)(=O)N(Cc2ccco2)Cc2cc3ccccc3[nH]c2=O)cc1`, the values for the inhibition with PEG-3 [1] and in the assay with PEG-3 [2] were 91.7% and 71.7%, respectively.

For the molecule `CCOC(=O)c1cnc2c(cnn2C)c1NCCCN(C)C`, the inhibition amounted to 80.7% with PEG-3 [1] and 88.6% with PEG-3 [2].

Consider `COc1cccc(N2CCN(CC(=O)Nc3ccccc3C(=O)NCc3ccccc3)CC2)c1`, for which the inhibition in the assay with PEG-3 [1] is 56.8%; in the assay with PEG-3 [2], 70.2%.

For the molecule `COc1ccccc1CCNC(=O)C1CCN(c2nnc(C)c3c(C)n(-c4ccc(C)cc4)nc23)CC1`, the inhibition was 99% in the assay with PEG-3 [1] and 97.3% with PEG-3 [2].

With `Cc1nc2c(OCc3ccc(OC(F)F)cc3)cccn2c1N(C)C(=O)CCC1CCCC1`, the inhibition in the assay with PEG-3 [1] amounted to 95.4%; with PEG-3 [2], 99.7%.

With `COc1cccc(NC(=O)CN(C)C(=O)c2cc(-c3ccc(F)cc3)nc3ccccc23)c1`, the inhibition with PEG-3 [1] is 102%; with PEG-3 [2], 99.1%.

Consider `CCN(Cc1ccccc1)S(=O)(=O)c1ccc(C(=O)N(CCCN(C)C)c2nc3cc4c(cc3s2)OCO4)cc1`, for which the values for the inhibition with PEG-3 [1] and with PEG-3 [2] were 102% and 101%, respectively.

On to `COc1cccc2c1C(=N)c1c(O)c3c(c(O)c1C2=O)CC(O)(C(C)=O)CC3OC1CC(N)C(O)C(C)O1` (configuration not stated), for which the inhibition came out at 99.1% in the assay with PEG-3 [1] and 102% with PEG-3 [2].

For `CN1Cc2c(N3CCOCC3)nc3sc(C(=O)c4ccc(Br)cc4)c(N)c3c2CC1(C)C`, the inhibition in the assay with PEG-3 [1] worked out at 99%; with PEG-3 [2], 101%.

As to `COC(=O)CSC1=NS(=O)(=O)c2ccccc21`, the inhibition came to 66.3% with PEG-3 [1] and 98% with PEG-3 [2].

In the case of `COC(=O)c1cc(=O)n(Cc2ccco2)c(=Nc2ccc(F)cc2)s1`, the inhibition with PEG-3 [1] and with PEG-3 [2] was 102% in each case.

Consider `CN1CCC(N(C)S(=O)(=O)c2ccc(NC(=O)COc3ccc(Br)cc3Cl)cc2)CC1`, for which the figures for the inhibition with PEG-3 [1] and with PEG-3 [2] were 99.8% and 101%, respectively.

As for `O=C(c1cc(-c2cccs2)nn1-c1ccccc1)N1CCN(S(=O)(=O)c2ccccc2)CC1`, the inhibition was -25.3% in the assay with PEG-3 [1] and 27.8% in the assay with PEG-3 [2].

With `CSc1ccc2c(c1)C(N1CCN(C)CC1)Cc1ccccc1S2` (configuration not stated), the inhibition in the assay with PEG-3 [1] amounted to 102%; with PEG-3 [2], 98.9%.

For `CCOC(=O)c1c(NC(C)=O)sc2c(OCC(O)CN(CC)CC)c(Br)ccc12` (configuration not stated), the values for the inhibition with PEG-3 [1] and in the assay with PEG-3 [2] were 102% and 98.6%, respectively.

Consider `Cc1cccc(N=C2Sc3nc4c(C)c(C)ccc4cc3CN2CCN2CCOCC2)c1`, for which the inhibition in the assay with PEG-3 [1] was 85.6%; with PEG-3 [2], 93.7%.

Regarding `O=[N+]([O-])c1ccc(-c2nc(Nc3cccc(O)c3)c3ccccc3n2)cc1`, the inhibition with PEG-3 [1] was 99.4%; in the assay with PEG-3 [2], 101%.

As for `O=c1[nH]c(=O)n(C2OC(CO)C(O)C2O)cc1F` (configuration not stated), the inhibition with PEG-3 [1] stood at 68.7%; with PEG-3 [2], 76.9%.

On to `CC(=O)Nc1cccc(-c2ccnc3c2CC(C)(C(=O)Nc2cccc(C(F)(F)F)c2)O3)c1` (configuration not stated), for which the inhibition with PEG-3 [1] came to 92.6%; with PEG-3 [2] it was 88.4%.

`CNCC[C@H](Oc1cccc2ccccc12)c1cccs1`: the inhibition in the assay with PEG-3 [1] came out at 102%; in the assay with PEG-3 [2] it was 98.8%.

For `COC(=O)c1cn(NC(=O)c2cc([N+](=O)[O-])ccc2F)c(=O)c2ccccc12`, the inhibition was found to be 95.3% with PEG-3 [1] and 94% with PEG-3 [2].

Turning to `CC(C)(C)c1ccc(OCCCNCc2ccccc2)cc1`, the inhibition with PEG-3 [1] was found to be 99.8%; with PEG-3 [2] it was 98%.

Consider `CCN1CCN(c2ncc(C(=O)Nc3cc(Cl)ccc3OC)c3ccccc23)CC1`, for which the inhibition in the assay with PEG-3 [1] was 100%; with PEG-3 [2], 98.7%.

For `CCN1CCN(CCNC(=O)c2ccc(/C=C3\Sc4ccccc4N(Cc4ccccc4F)C3=O)cc2)CC1`, the inhibition with PEG-3 [1] was determined as 102%; in the assay with PEG-3 [2], 101%.

Consider `CN(Cc1ccccc1)C(=O)c1ccc(Nc2nc(C(N)Cc3ccccc3)cs2)nc1` (configuration not stated), for which the values for the inhibition with PEG-3 [1] and in the assay with PEG-3 [2] were 102% and 101%, respectively.

Source of the values: PubChem BioAssay.
